Source: PubChem BioAssay (EPA / NIEHS)
“And” between values parts separate entries of the source, which are not always exact repeats. Identical values can stand only once. Some structures have more than one record in an assay (separate samples or runs), and their calls can disagree. The source made the active and inactive calls. How the source made its calls: active means hit-call score of the fitted dose curve at least 0.9, where 1 is the maximum; inactive means score below 0.9.

Assays:
[1] = read-out: Vascular endothelial growth factor receptor 2 (Homo sapiens) (UniProt P35968); assay: BSK_4H_VEGFRII: BioMAP Diversity Plus: 4H Assay for Vascular endothelial growth factor receptor 2 (VEGFR2) Biomarker Activity (AID 2283031); conditions: primary human endothelial cells (HUVEC); actives raise or lower the signal;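 on AC50: cell-surface VEGFR2 protein level quantified by ELISA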
Procedure, shortened: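 Primary human umbilical vein endothelial cells in the BioMAP 4H system were dosed with test chemical, and 24 h later VEGFRII was measured by ELISA. Activity was fitted bidirectionally against DMSO as negative control and baseline.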

[2] = read-out: Human Leukocyte Antigen - DR isotype (HLADR), HLA-DRA (gene 3122); assay: BSK_BE3C_HLADR: BioMAP Diversity Plus: BE3C Assay for Human Leukocyte Antigen - DR isotype (HLADR) Biomarker Activity (AID 2283032); conditions: primary human bronchial epithelial cells; actives raise or lower the signal
Procedure, shortened: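 ELISA read-out of HLA-DR on human lung bronchial epithelial primary cells, measured 24 h post-dosing. Both increases and decreases were scored relative to DMSO vehicle.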

[3] = read-out: Vascular cell adhesion molecule 1 (VCAM1), VCAM1 (gene 7412); assay: BSK_4H_VCAM1: BioMAP Diversity Plus: 4H Assay for Vascular cell adhesion molecule 1 (VCAM1) Biomarker Activity (AID 2283033); conditions: primary human endothelial cells (HUVEC); actives raise or lower the signal
Procedure, shortened: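 ELISA read-out of VCAM-1 on human umbilical vein endothelium 24 hours after chemical dosing; gain or loss of signal was fitted relative to DMSO, with sulforhodamine B staining of parallel cultures flagging overt cytotoxicity.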

[4] = read-out: Interferon-gamma inducible Protein 10 (IP10), CXCL10 (gene 3627); assay: BSK_BE3C_IP10: BioMAP Diversity Plus: BE3C Assay for Interferon-gamma inducible Protein 10 (IP10) Biomarker Activity (AID 2283034); conditions: primary human bronchial epithelial cells; actives raise or lower the signal
Procedure, shortened: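 Chemical is dosed onto human lung bronchial epithelial primary cells, cultures are incubated 24 h, and IP-10 is then quantified by ELISA. Gain or loss of signal is fitted in both directions relative to DMSO.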

[5] = read-out: Monokine induced gamma interferon (MIG), CXCL9 (gene 4283); assay: BSK_BE3C_MIG: BioMAP Diversity Plus: BE3C Assay for Monokine induced gamma interferon (MIG) Biomarker Activity (AID 2283035); conditions: primary human bronchial epithelial cells; actives raise or lower the signal
Procedure, shortened: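 ELISA read-out of MIG in human lung bronchial epithelial primary cultures, 24 h post-dosing. Bidirectional curve fit vs DMSO baseline.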

[6] = read-out: Transforming growth factor beta 1 (TGFb1), TGFB1 (gene 7040); assay: BSK_BE3C_TGFb1: BioMAP Diversity Plus: BE3C Assay for Transforming growth factor beta 1 (TGFb1) Biomarker Activity (AID 2283036); conditions: primary human bronchial epithelial cells; actives raise or lower the signal
Procedure, shortened: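 Primary human lung bronchial epithelial cells; compound exposure 24 h; TGF-b1 by ELISA; bidirectional fit, DMSO baseline. Parallel SRB total-protein staining for cytotoxicity.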

[7] = read-out: Plasminogen activator inhibitor-1 (PAI1), SERPINE1 (gene 5054); assay: BSK_BE3C_PAI1: BioMAP Diversity Plus: BE3C Assay for Plasminogen activator inhibitor-1 (PAI1) Biomarker Activity (AID 2283037); conditions: primary human bronchial epithelial cells; actives raise or lower the signal
Procedure, shortened: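 Primary human lung bronchial epithelial cells; chemical dosing; 24 h; PAI-1 measured by ELISA; bidirectional fit referenced to DMSO as negative control.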

[8] = read-out: urokinase plasminogen activator (uPA), PLAU (gene 5328); assay: BSK_BE3C_uPA: BioMAP Diversity Plus: BE3C Assay for urokinase plasminogen activator (uPA) Biomarker Activity (AID 2283038); conditions: primary human bronchial epithelial cells; actives raise or lower the signal
Procedure, shortened: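 Human primary bronchial epithelial cells were exposed to chemical for 24 h, then uPA levels were measured by ELISA. Responses were fitted bidirectionally against DMSO as negative control and baseline. Parallel SRB staining of total protein gauged overt cytotoxicity.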

[9] = read-out: Urokinase-type plasminogen activator receptor (uPAR), PLAUR (gene 5329); assay: BSK_BE3C_uPAR: BioMAP Diversity Plus: BE3C Assay for Urokinase-type plasminogen activator receptor (uPAR) Biomarker Activity (AID 2283039); conditions: primary human bronchial epithelial cells; actives raise or lower the signal
Procedure, shortened: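 Human bronchial epithelial primary cells; chemical exposure 24 h; uPAR by ELISA; bidirectional fit vs DMSO control.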

[10] = read-out: Interleukin-6 (IL6), IL6 (gene 3569); assay: BSK_CASM3C_IL6: BioMAP Diversity Plus: CASM3C Assay for Interleukin-6 (IL6) Biomarker Activity for (AID 2283040); conditions: primary human coronary artery smooth muscle cells; actives raise or lower the signal
[11] = read-out: Tissue plasminogen activator (tPA), PLAT (gene 5327); assay: BSK_BE3C_tPA: BioMAP Diversity Plus: BE3C Assay for Tissue plasminogen activator (tPA) Biomarker Activity (AID 2283041); conditions: primary human bronchial epithelial cells; actives raise or lower the signal
Procedure, shortened: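 Primary human lung bronchial epithelial cultures receive test chemical; after 24 h, tPA is quantified by ELISA, and gain or loss of signal is fitted bidirectionally relative to DMSO baseline.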

[12] = read-out: Interleukin-8 (IL8), CXCL8 (gene 3576); assay: BSK_CASM3C_IL8: BioMAP Diversity Plus: CASM3C Assay for Interleukin-8 (IL8) Biomarker Activity (AID 2283042); conditions: primary human coronary artery smooth muscle cells; actives raise or lower the signal;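 further: IL-8 protein level quantified by ELISA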
[13] = read-out: Human Leukocyte Antigen - DR isotype (HLADR), HLA-DRA (gene 3122); assay: BSK_CASM3C_HLADR: BioMAP Diversity Plus: CASM3C Assay for Human Leukocyte Antigen - DR isotype (HLADR) Biomarker Activity (AID 2283043); conditions: primary human coronary artery smooth muscle cells; actives raise or lower the signal;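 further: cell-surface HLA-DR protein level quantified by ELISA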
[14] = read-out: Macrophage colony-stimulating factor (MCSF), CSF1 (gene 1435); assay: BSK_CASM3C_MCSF: BioMAP Diversity Plus: CASM3C Assay for Macrophage colony-stimulating factor (MCSF) Biomarker Activity (AID 2283044); conditions: primary human coronary artery smooth muscle cells; actives raise or lower the signal;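 further: M-CSF protein amount quantified by ELISA after 24 h exposure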
[15] = read-out: Low-density lipoprotein receptor (LDLR), LDLR (gene 3949); assay: BSK_CASM3C_LDLR: BioMAP Diversity Plus: CASM3C Assay for Low-density lipoprotein receptor (LDLR) Biomarker Activity (AID 2283045); conditions: primary human coronary artery smooth muscle cells; actives raise or lower the signal;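 further: LDLR protein level on the cell surface quantified by ELISA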
[16] = read-out: Monocyte Chemoattractant Protein-1 (MCP1), CCL2 (gene 6347); assay: BSK_CASM3C_MCP1: BioMAP Diversity Plus: CASM3C Assay for Monocyte Chemoattractant Protein-1 (MCP1) Biomarker Activity (AID 2283046); conditions: primary human coronary artery smooth muscle cells; actives raise or lower the signal;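 further: MCP-1 level quantified by ELISA 24 h after dosing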
[17] = BSK_CASM3C_Proliferation: Cell Proliferation Assessment in the BioMAP Diversity Plus: CASM3C Assay (AID 2283047); conditions: primary human coronary artery smooth muscle cells;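 further: sulforhodamine B total protein stain as relative cell number at 560 nm; sub-confluent cells exposed 48 h before staining; fitted both ways against DMSO so gain or loss of cell number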
[18] = read-out: Monokine induced gamma interferon (MIG), CXCL9 (gene 4283); assay: BSK_CASM3C_MIG: BioMAP Diversity Plus: CASM3C Assay for Monokine induced gamma interferon (MIG) Biomarker Activity (AID 2283048); conditions: primary human coronary artery smooth muscle cells; actives raise or lower the signal
[19] = read-out: serum amyloid A (SAA), SAA1 (gene 6288); assay: BSK_CASM3C_SAA: BioMAP Diversity Plus: CASM3C Assay for serum amyloid A (SAA) Biomarker Activity (AID 2283049); conditions: primary human coronary artery smooth muscle cells; actives raise or lower the signal;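 further: SAA protein level quantified by ELISA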

Measured: AC50

Clc1cc(Cl)c(Cl)c(Cl)c1Cl
active: [3] 20 µM
inactive: all other assays above

CC(CCC(=O)O)(c1ccc(O)cc1)c1ccc(O)cc1
not listed: [6]
inactive: all other assays above

CCCCC1C(=O)N(c2ccccc2)N(c2ccccc2)C1=O
inactive: all assays above

c1ccc(Nc2cccc3ccccc23)cc1
active: [1] 33.2 µM and 32.2 µM | [2] 28 µM and 30.7 µM | [3] 31.4 µM and 28.8 µM | [4] 29.1 µM and 30.6 µM | [7] 12.7 µM and 20.4 µM | [9] 35.2 µM | [10] 13.4 µM and 12.9 µM | [11] 30.6 µM and 32.2 µM | [14] 20 µM and 149 nM | [16] 29.9 µM and 28.9 µM | [17] 7.17 µM and 25.9 µM
inactive: [5] | [8] | [9] | [12] | [13] | [15] | [18] | [19]

O=C1CCCCCCCCCCCN1
inactive: all assays above

CCC1(C)C(=O)N(Cl)C(=O)N1Cl (stereo not drawn)
inactive: all assays above

CCCCCCCCCCCC(=O)N(C)CC(=O)O
active: [1] 9.25 µM and 120 nM | [3] 3.87 µM and 2.41 µM | [18] 30.9 µM
inactive: [2] | [4] | [5] | [7] | [8] | [9] | [10] | [11] | [12] | [13] | [14] | [15] | [16] | [17] | [18] | [19]

C1CNCCN1
inactive: all assays above

CCOC(=O)/C=C\C(=O)OCC
inactive: all assays above

Oc1ccc(/C=C/c2cc(O)cc(O)c2)cc1
active: [2] 20 µM | [9] 11.1 µM | [10] 13.6 µM | [17] 10.5 µM | [19] 15.9 µM
not listed: [4]
inactive: all other assays above

O=C(O)C(F)(F)C(F)(F)C(F)(F)C(F)(F)C(=O)O
not listed: [6]
inactive: all other assays above

CCCC(C)C(=O)OCC (stereo not drawn)
not listed: [6]
inactive: all other assays above

CC/C=C\C/C=C\C/C=C\CCCCCCCC(=O)OC
inactive: [1]
active: [2] 13.4 µM | [3] 29 µM | [4] 11.8 µM | [5] 29.6 µM | [6] 9.17 µM | [7] 25.5 µM | [8] 29.8 µM | [9] 28.8 µM | [10] 31.5 µM | [11] 9.51 µM | [12] 32.2 µM | [13] 12.1 µM | [14] 22.6 µM | [15] 28.7 µM | [16] 29.7 µM | [17] 8.6 µM | [18] 29.3 µM | [19] 26 µM
